Tested on: HepG2
Assay: GSK_TCMDC: Percent inhibition of human HepG2 cell line. Test compounds present at 10uM.
Assay type: functional

Row | Structure (SMILES) | Inhibition
1 | COc1cc(OCCCN(C)Cc2ccc(OC)c(OC)c2)ccc1NC(=O)c1cccc2c(O)c3cccc(F)c3nc12 | 10%
2 | COc1ccc(-c2ccc(CN(C)C3CCC(NC(=O)c4cc5ccccc5[nH]4)CC3)cc2)cn1 (stereo not given) | 31%
3 | C[C@@H](NC(=O)NC(CCN1CCC2(CC1)CN(S(C)(=O)=O)c1ccccc12)c1ccc(Cl)c(Cl)c1)c1ccccc1 (stereo not given in full) | 15%
4 | CCN(CC)CCN(Cc1ccc(-c2ccc(Cl)s2)cc1)C(=O)Cn1c(CCc2cccc(F)c2F)nc(=O)c2ccccc21.O=C(O)C(O)C(O)C(=O)O | 24%
5 | Cc1cc(NCCC(=O)NCc2cccc(F)c2)nc(Nc2ccccc2)n1.O=C(O)C(F)(F)F | 0%
6 | CC(=O)Nc1ncc(C(=O)Nc2ccc(-c3cccc(-c4nc5cc(C(F)(F)F)ccc5[nH]4)c3)cc2)s1 | 79%
7 | CC(=O)Nc1cccc(NC(=O)CSc2ccc(-c3nc4ccccc4[nH]3)cn2)c1 | 22%
8 | O=C(O)C(F)(F)F.O=c1ccc2ccc(F)c3c2n1CC3CN1CCC(NCc2ccc(-c3cccc(Cl)c3)nc2)CC1 (stereo not given) | 16%
9 | CSc1ccc(CN2CCC(NC(=O)c3ccc(-c4cccc(C(F)(F)F)c4)s3)CC2)cc1.O=C(O)C(F)(F)F | 68%
10 | c1ccc(OCCOc2ccc(Nc3ccnc4cc5ccccc5cc34)cc2)cc1 | 44%
11 | NC1CCCN(Cc2ccc(-c3cccc(-c4nc5ccccc5[nH]4)c3)cc2)C1.O=C(O)C(F)(F)F (stereo not given) | 26%
12 | O=C(Cn1c(SCc2cccc(F)c2F)cc(=O)c2ccccc21)N(CCc1c[nH]cn1)Cc1ccc(-c2ccc(C(F)(F)F)cc2)cc1 | 18%
13 | COc1ccc(Nc2nccc(N3CCC(NS(=O)(=O)c4ccc(NC(C)=O)cc4)C3)n2)cc1 (stereo not given) | 3%
14 | Cc1cccc(Nc2nccc(NCC(O)c3cccc(C(F)(F)F)c3)n2)c1 (stereo not given) | 25%
15 | CCOc1cc(C(=O)N[C@@H](Cc2ccccc2)[C@H](O)CNCc2cc(OC)cc(OC)c2)cc(N2CCCS2(=O)=O)c1.Cl | 0%
16 | CN1CCN(c2cc3c(cc2Cl)CCN3C(=O)Cc2ccc(Cl)c(NC(=O)Nc3cccc(C#N)c3)c2)CC1 | 0%
17 | COc1cc(CCOc2c(C)nc(N)nc2N)cc(OC)c1OC.Cl | 59%
18 | Cc1cccc(CNc2nc(C)cc(N[C@@H](CC(C)C)C(=O)NCCOc3ccccc3)n2)c1.O=C(O)C(F)(F)F | 15%
19 | Cc1cc(-c2ccc3c(c2)CCN(CCC2CCC(NC(=O)/C=C/c4ccccc4F)CC2)CC3)on1.Cl (stereo not given) | 26%
20 | CC(C)(CN)c1nc(-c2ccc(Br)c(O)c2)c(-c2ccncc2)[nH]1.Cl | 31%
21 | S=C(NCCN1CCOCC1)Nc1ccccc1 | 3%
22 | Cc1cc2nc(-c3ccc(/C=C/C(=O)NCCc4ccccc4)cc3)[nH]c2cc1C | 3%
23 | CN1CC[C@@H](Oc2cc(Nc3nc(-c4ccc(C#N)cc4)cs3)ccc2Cl)C1.Cl | 12%
24 | COc1ccc2nccc([C@@H](O)CN3CCC(NCc4cnc5snnc5c4)C(F)C3)c2c1.Cl (stereo not given in full) | 13%
25 | CC1CCC(NC(=O)c2nn(-c3ccc(Cl)cc3)c(=O)c3ccccc23)CC1 (stereo not given) | 3%

— ChEMBL document CHEMBL1157539, “Thousands of chemical starting points for antimalarial lead identification” (Nature, 2010)
